Among the data in PubChem BioAssay (EPA / NIEHS) are outcome and AC50 values, retold here.

The target in test [1] is Oxysterols receptor LXR-alpha (Homo sapiens) (UniProt Q13133). Nature of the test: ATG_LXRa_TRANS: Attagene TRANS-FACTORIAL HepG2 Assay for human Liver X Receptor alpha (LXRa) (AID 2282980). The following applies: HepG2 Attagene TRANS reporter, LXRa transactivation. In outline: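 Transient HepG2 transfectants, 24 h dosing, RT-PCR/CE mRNA reporter quantitation; gain-of-signal vs DMSO.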

Test [2] concerns the target Oxysterols receptor LXR-beta (Homo sapiens) (UniProt P55055). Nature of the test: ATG_LXRb_TRANS: Attagene TRANS-FACTORIAL HepG2 Assay for human Liver X Receptor beta (LXRb) (AID 2282981). The following applies: HepG2 Attagene TRANS GAL4-LXRb reporter, mRNA. In a few lines:
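Multiplexed reporter assay, HepG2, 24 h dosing. Fluorescence of labelled RT-PCR products after capillary electrophoresis gives transcript level; positive fitting direction relative to DMSO.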

The nature of test [3]: ATG_M_06_TRANS: Attagene TRANS-FACTORIAL HepG2 Assay for M06 Transcription Factor (Internal Marker) (AID 2282983). Particulars: HepG2 Attagene TRANS M06 internal marker reporter. In outline: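 Human liver HepG2 cells bearing transiently transfected chimeric NR-GAL4 reporter units were treated with chemicals for 24 h. Total RNA was reverse-transcribed, reporter sequences amplified and labelled, then quantified by capillary electrophoresis. Activity was fitted upward relative to DMSO.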

Test [4] can be described thus: ATG_M_32_TRANS: Attagene TRANS-FACTORIAL HepG2 Assay for M32 Transcription Factor (Internal Marker) (AID 2282984).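 Also: transcript level of a background control reporter unit measured by RT-PCR and capillary electrophoresis.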 Particulars: HepG2 Attagene TRANS M32 internal marker reporter. In outline:
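Internal-marker readout from a multiplexed transcription reporter panel. HepG2 cells were transfected with GAL4-UAS reporter units, treated 24 hours, and reporter transcript levels determined by fluorescence after RT-PCR and capillary separation.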

Test [5] concerns the target Nuclear receptor subfamily 4 group A member 2 (Homo sapiens) (UniProt P43354). Nature of the test: ATG_NURR1_TRANS: Attagene TRANS-FACTORIAL HepG2 Assay for human Nuclear Receptor Related Protein 1 (NURR1) (AID 2282985). The following applies: HepG2 Attagene TRANS reporter, mRNA readout. In a few lines:
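Endpoint: reporter mRNA increase relative to DMSO. HepG2 cells transfected with reporter units, treated 24 h; RNA processed by RT-PCR, labelling, HpaI digestion and capillary electrophoresis.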

The target of test [6] is Transcriptional activator Myb (Homo sapiens) (UniProt P10242). Nature of the test: ATG_Myb_CIS: Attagene CIS-FACTORIAL HepG2 Assay for human Myeloblastosis (Myb) Proto-Oncogene Transcription Factor (AID 2282986; active = hit-call score of the fitted dose curve at least 0.9, where 1 is the maximum; inactive = score below 0.9). The following applies: HepG2 Attagene CIS-FACTORIAL Myb reporter transcription; actives raise or lower the signal. In a few lines: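 Steps: transfect HepG2 with cis-regulated reporter units; dose with chemical for 24 h; isolate RNA, reverse-transcribe, PCR-amplify and FAM-label reporter sequences; digest with HpaI; resolve by capillary electrophoresis. Activity fitted in both directions relative to DMSO.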

The target of test [7] is Nuclear respiratory factor 1 (Homo sapiens) (UniProt Q16656). In words: ATG_NRF1_CIS: Attagene CIS-FACTORIAL HepG2 Assay for human Nuclear Respiratory Factor 1 (NRF1) Orphan Gene (AID 2282987; active = hit-call score of the fitted dose curve at least 0.9, where 1 is the maximum; inactive = score below 0.9). Particulars: HepG2 NRF1 cis-element reporter, Attagene multiplex; actives raise or lower the signal. In outline: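 Fluorescence intensity of labelled reporter cDNA fragments, resolved by capillary electrophoresis, served as readout for NRF1 cis-element activity. Transiently transfected HepG2 cells were dosed for 24 hours; activity in either direction was fitted against DMSO negative control.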

Test [8] is described as follows: ATG_NFI_CIS: Attagene CIS-FACTORIAL HepG2 Assay for human Nuclear Factor I (NFI) (AID 2282989; active = hit-call score of the fitted dose curve at least 0.9, where 1 is the maximum; inactive = score below 0.9). Particulars: HepG2 cis-regulatory reporter, NFI response element transcription; actives raise or lower the signal. In outline: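 Read-out: reporter mRNA via RT-PCR plus capillary electrophoresis with fluorescence detection. Transiently transfected HepG2 (endogenous TF activity on cis promoters), 24 h compound exposure; gain or loss of signal fitted against DMSO.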

For test [9], the target named is Hepatocyte nuclear factor 4-alpha (Homo sapiens) (UniProt P41235). Nature of the test: ATG_HNF4a_TRANS: Attagene TRANS-FACTORIAL HepG2 Assay for human Hepatocyte Nuclear Factor 4 alpha (HNF4a) (AID 2282982). The following applies: HepG2 HNF4a transactivation reporter, mRNA readout. In a few lines:
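Endpoint reflects transcriptional activation of a GAL4-UAS reporter by an HNF4a-GAL4 chimera in transfected HepG2 cells, 24 h post-dosing. Fluorescence from RT-PCR products separated by capillary electrophoresis; DMSO baseline.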

Test [10] has as its target Glucocorticoid receptor (Homo sapiens) (UniProt P04150). In words: ATG_GR_TRANS: Attagene TRANS-FACTORIAL HepG2 Assay for human Glucocorticoid Receptor (GR) (AID 2282978).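 Also: activators score as hits since higher reporter transcript over DMSO is fitted.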 Particulars: HepG2 Attagene TRANS GR reporter, mRNA transcription. In outline:
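In this trans-factorial format, exogenous NR-GAL4 chimeric proteins in transfected HepG2 cells regulate GAL4-UAS reporter transcription. After 24 h treatment, reporter mRNA induction relative to DMSO is read by RT-PCR and capillary electrophoresis.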

Inconclusive results are not listed. Calls of active or inactive are those of the source. The calls were made as follows, unless noted: active = hit-call score of the fitted dose curve at least 0.9, where 1 is the maximum; inconclusive = response in the unintended direction; inactive = score below 0.9.

Transcriptional activator Myb (Homo sapiens), sequence (P10242 whole entry, looked up): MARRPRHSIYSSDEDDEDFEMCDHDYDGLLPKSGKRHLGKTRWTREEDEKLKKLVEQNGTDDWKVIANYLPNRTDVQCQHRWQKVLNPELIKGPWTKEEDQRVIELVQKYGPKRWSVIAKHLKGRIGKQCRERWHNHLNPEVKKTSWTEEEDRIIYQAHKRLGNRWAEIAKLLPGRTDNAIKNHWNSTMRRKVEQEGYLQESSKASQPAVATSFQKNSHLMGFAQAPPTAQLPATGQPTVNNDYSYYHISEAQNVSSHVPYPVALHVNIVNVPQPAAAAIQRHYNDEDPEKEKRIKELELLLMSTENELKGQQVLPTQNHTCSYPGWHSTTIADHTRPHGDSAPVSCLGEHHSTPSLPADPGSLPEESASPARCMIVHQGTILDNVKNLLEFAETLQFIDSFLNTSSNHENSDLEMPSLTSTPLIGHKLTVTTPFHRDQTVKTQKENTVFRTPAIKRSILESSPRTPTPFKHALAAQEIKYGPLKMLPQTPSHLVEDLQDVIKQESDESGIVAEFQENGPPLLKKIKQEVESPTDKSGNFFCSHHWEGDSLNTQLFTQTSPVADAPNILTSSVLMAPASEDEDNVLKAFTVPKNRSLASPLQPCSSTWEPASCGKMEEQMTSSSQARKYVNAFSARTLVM
Oxysterols receptor LXR-alpha (Homo sapiens), sequence (Q13133 whole entry, looked up): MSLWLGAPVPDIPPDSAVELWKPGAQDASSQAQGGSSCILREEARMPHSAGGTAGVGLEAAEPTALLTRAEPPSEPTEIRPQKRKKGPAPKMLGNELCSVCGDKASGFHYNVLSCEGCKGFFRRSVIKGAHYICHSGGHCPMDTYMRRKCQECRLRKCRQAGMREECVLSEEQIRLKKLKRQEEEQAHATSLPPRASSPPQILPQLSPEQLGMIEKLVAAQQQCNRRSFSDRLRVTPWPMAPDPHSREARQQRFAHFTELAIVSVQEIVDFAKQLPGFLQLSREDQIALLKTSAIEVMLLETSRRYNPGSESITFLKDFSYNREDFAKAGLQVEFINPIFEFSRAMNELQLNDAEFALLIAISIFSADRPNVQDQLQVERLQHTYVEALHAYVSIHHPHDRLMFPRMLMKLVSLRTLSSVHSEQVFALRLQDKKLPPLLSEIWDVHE
Nuclear receptor subfamily 4 group A member 2 (Homo sapiens), sequence (P43354 whole entry, looked up): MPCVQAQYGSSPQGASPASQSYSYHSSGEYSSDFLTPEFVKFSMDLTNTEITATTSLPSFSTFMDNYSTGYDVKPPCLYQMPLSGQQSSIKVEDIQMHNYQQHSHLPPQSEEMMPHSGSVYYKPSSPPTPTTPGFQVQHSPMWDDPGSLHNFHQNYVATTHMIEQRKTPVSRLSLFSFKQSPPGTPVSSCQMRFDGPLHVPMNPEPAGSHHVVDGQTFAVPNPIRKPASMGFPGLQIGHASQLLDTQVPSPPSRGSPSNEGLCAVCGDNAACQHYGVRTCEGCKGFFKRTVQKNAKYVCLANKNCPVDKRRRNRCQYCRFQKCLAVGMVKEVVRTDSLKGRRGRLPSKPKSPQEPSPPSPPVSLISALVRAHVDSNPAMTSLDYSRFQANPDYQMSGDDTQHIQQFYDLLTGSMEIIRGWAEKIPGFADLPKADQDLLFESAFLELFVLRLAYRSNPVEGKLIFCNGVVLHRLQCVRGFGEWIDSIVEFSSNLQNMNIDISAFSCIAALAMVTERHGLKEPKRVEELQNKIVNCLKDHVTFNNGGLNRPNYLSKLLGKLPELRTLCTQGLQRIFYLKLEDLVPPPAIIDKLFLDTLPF
Nuclear respiratory factor 1 (Homo sapiens), sequence (Q16656 whole entry, looked up, the tested form may be a part): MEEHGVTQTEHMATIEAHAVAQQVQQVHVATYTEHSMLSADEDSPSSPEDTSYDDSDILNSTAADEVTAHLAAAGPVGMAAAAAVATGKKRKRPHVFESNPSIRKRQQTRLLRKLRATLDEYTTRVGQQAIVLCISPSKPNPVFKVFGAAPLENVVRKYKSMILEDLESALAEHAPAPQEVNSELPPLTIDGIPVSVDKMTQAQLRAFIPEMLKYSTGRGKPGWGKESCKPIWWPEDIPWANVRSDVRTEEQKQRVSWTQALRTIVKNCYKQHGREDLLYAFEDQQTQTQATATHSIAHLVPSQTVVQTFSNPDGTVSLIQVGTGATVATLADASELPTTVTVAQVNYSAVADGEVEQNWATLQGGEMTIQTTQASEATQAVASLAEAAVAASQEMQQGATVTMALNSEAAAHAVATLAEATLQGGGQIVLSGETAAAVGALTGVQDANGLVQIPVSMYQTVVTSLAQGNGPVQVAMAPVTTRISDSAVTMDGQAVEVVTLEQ
Oxysterols receptor LXR-beta (Homo sapiens), sequence (P55055 whole entry, looked up, the tested form may be a part): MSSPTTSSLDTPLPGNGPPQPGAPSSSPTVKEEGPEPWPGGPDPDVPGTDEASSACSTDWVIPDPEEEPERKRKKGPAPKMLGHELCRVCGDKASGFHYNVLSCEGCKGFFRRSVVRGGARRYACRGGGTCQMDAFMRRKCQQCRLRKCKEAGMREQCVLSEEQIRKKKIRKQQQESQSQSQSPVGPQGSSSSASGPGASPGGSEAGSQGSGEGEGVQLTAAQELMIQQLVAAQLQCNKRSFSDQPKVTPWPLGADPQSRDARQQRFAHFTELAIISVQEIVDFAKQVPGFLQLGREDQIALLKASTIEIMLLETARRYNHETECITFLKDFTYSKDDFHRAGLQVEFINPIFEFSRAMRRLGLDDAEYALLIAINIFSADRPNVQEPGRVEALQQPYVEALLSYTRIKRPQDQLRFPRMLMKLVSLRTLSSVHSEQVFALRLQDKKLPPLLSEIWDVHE
Glucocorticoid receptor (Homo sapiens), sequence (P04150 whole entry, looked up, the tested form may be a part): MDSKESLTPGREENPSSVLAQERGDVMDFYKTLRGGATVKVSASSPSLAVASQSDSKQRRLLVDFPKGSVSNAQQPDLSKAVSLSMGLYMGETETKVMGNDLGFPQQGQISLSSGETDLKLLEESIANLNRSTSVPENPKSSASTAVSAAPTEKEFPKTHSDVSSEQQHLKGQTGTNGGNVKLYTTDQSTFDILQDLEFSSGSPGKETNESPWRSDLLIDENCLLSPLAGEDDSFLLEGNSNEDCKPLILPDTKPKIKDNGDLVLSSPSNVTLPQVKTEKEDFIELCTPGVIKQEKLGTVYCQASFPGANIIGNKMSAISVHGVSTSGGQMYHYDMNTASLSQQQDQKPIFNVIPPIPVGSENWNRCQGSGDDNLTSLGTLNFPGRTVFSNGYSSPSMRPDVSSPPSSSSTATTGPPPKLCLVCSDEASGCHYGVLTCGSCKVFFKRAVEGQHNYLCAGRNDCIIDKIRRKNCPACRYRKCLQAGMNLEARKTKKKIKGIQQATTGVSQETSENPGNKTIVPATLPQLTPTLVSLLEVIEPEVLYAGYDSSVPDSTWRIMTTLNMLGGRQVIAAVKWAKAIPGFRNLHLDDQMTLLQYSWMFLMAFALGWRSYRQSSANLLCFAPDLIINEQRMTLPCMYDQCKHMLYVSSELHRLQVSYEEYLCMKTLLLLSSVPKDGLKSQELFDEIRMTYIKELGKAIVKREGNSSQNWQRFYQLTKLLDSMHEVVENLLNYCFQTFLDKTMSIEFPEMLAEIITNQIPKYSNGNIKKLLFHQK
Hepatocyte nuclear factor 4-alpha (Homo sapiens), sequence (P41235 whole entry, looked up, the tested form may be a part): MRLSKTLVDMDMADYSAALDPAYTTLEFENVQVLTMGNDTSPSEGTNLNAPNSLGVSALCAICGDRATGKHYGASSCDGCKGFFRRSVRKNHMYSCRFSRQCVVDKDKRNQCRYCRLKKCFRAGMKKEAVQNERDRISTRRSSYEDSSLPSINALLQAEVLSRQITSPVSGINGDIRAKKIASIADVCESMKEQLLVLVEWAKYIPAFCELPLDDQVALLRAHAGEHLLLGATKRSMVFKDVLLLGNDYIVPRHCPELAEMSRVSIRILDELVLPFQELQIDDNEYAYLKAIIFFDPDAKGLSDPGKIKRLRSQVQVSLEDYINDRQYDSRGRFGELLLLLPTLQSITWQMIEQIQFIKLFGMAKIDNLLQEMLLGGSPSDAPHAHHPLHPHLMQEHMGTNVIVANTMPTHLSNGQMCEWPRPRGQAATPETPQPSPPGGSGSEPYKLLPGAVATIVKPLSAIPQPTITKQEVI

`COC(=O)c1ccc(O)cc1`: the call in [1], in test [2], in test [3], in test [4], in [5] and in [6] was inactive. Further, the compound was called inactive in test [7] and in test [8].

With `CCOC(=O)C(C)(C)Oc1ccc(Cl)cc1`, the compound was called inactive in test [1], in test [4], in [5], in test [6], in test [7] and in test [8].

For `CCOc1ccc2c(c1)C(C)=CC(C)(C)N2`, the AC50 (usually the midpoint of the concentration-response curve, whichever way the signal moves) was 38.2 µM (active) in test [1]; 124 µM (active) in test [5]; 183 µM (active) in test [6]; 133 µM (active) in [7]; 166 µM (active) in [8]. The call in test [2], in test [9] and in test [4] was inactive.

As to `Cc1cccc(Nc2cc(Cl)nc(SCC(=O)O)n2)c1C`, the result in [10], in [3], in [6], in test [7] and in test [8] was inactive.

Turning to `COCCOCCOC`, the compound was classed as inactive in [1], in [2], in test [6], in test [7] and in [8].

For `Cc1ccc(Cl)cc1`, the compound was classed as inactive in test [2], in [9], in [3], in test [4], in test [5] and in [6]. The result in test [7] and in test [8] was inactive.

With `Oc1ccc2ccccc2c1N=Nc1ccccc1`, the outcome in test [1], in test [2], in [9], in test [3], in [5] and in test [6] was inactive. Moreover, the compound was classed as inactive in test [7] and in [8].

Turning to `Cc1ccc(C)c(C)c1`, the result in test [10], in [5], in test [6], in [7] and in [8] was inactive.

As to `COc1ccc2c(c1)c(CC(=O)O)c(C)n2C(=O)c1ccc(Cl)cc1`, the compound was classed as inactive in test [1], in [4], in test [6], in [7] and in [8].

With `COc1cccc2c1C(=O)c1c(O)c3c(c(O)c1C2=O)C[C@@](O)(C(=O)CO)C[C@@H]3O[C@H]1C[C@H](N)[C@H](O)[C@H](C)O1`, the result in test [1], in test [2], in test [6], in [7] and in test [8] was inactive.

Regarding `O=[N+]([O-])C(CO)(CO)CO`, the compound was classed as inactive in test [1], in test [4], in test [6], in [7] and in [8].

Turning to `Nc1ccc(S(=O)(=O)c2ccc(N)cc2)cc1`, the result in test [1], in test [2], in test [9], in test [3], in test [4] and in test [5] was inactive. The outcome in test [6], in test [7] and in test [8] was inactive.

Regarding `CNC(=O)[C@H]1O[C@@H](n2cnc3c(NCc4cc(Cl)ccc4OCc4cc(C)no4)ncnc32)[C@H](O)[C@@H]1N`, the compound was classed as inactive in [1], in [3], in [6], in test [7] and in test [8].

Consider `C1CCC(SSC2CCCCC2)CC1`, for which the call in [1], in test [2], in test [3], in test [6] and in [7] was inactive. In addition, the AC50 in test [8] is 161 µM (active).

Take `CCNc1cccc(C)c1`: the compound was classed as inactive in test [1], in [2], in [3], in test [5], in test [6] and in test [7]. Besides, the compound was classed as inactive in test [8].

`CC(=O)OC/C=C(\C)CCC=C(C)C`: the compound was classed as inactive in test [10], in test [4], in [6], in test [7] and in [8].

As for `C=CCOC(=O)c1ccccc1C(=O)OCC=C`, the AC50 in test [1] was 25.1 µM (active). Moreover, the call in test [2], in test [3], in [5], in [6], in [7] and in test [8] was inactive.

Consider `O=C(OCCCCCOC(=O)c1ccccc1)c1ccccc1`, for which the call in test [1], in [9], in test [5], in [6], in test [7] and in test [8] was inactive.

`CCCCc1ccc2c(n1)[C@@H](c1ccc(OC)cc1C[C@H](C)C(=O)O)[C@H](C(=O)O)[C@H]2c1ccc2c(c1)OCO2`: the outcome in test [1], in test [2], in [4], in test [6], in [7] and in test [8] was inactive.

Take `CCCCCCCC=O`: the outcome in test [2], in test [9], in [3], in test [5], in test [6] and in test [7] was inactive. Further, in test [8], the call was inactive.

On to `O=c1[nH]cc(F)c(=O)[nH]1`, for which the call in [10], in [4], in test [5], in [6], in test [7] and in test [8] was inactive.

Consider `CC1=C(/C=C/C(C)=C/C=C/C(C)=C/CO)C(C)(C)CCC1`, for which the compound was classed as inactive in test [2], in test [3], in [4], in test [6], in [7] and in [8]. Also, in test [5], the AC50 was 2.86 µM (active).

As for `CC(CO)OC(C)CO` (centres undefined) (tested in a mixture with another compound), the outcome in test [3], in test [4], in test [6], in test [7] and in test [8] was inactive.
